In all, about 48,000 compounds went through this assay and about 13,000 (27%) showed an effect of 50% or more. This is one part of the list.
Each molecule was assayed on Wolbachia pipientis (assay: Anti-Wolbachia Cell-Based Screen). Details: 5 µM.
Type: functional
Design: scale not given: in the data most compounds retested in dose-response had high values

| SMILES | Percent Effect |
| --- | --- |
| O=C(CO)N1CCCC(N2CCN(c3ccccc3F)CC2)C1 (stereo not drawn) | 13.62% |
| CCc1nc(C2CCCN2Cc2noc(Cc3ccccc3)n2)no1 (stereo not drawn) | -2.758% |
| CN(CCSc1ccccc1)C(=O)c1cn2c(n1)CNCC2 | -0.3479% |
| COc1cccc(F)c1CN1CCC(c2nccc(C)n2)C1 (stereo not drawn) | 140.3% |
| CCCNC(=O)COc1cc(C)c2c(C)nn(-c3ccc(C)cc3)c2n1 | 109.7% |
| CCOC(C)c1nc(CN2CCN(c3ncc(C)cn3)CC2)cs1 (stereo not drawn) | 0.6685% |
| COCCCC1(CO)CCCN(Cc2cccc(C#N)c2)C1 (stereo not drawn) | 1.897% |
| CC(C)C(=O)NCc1ccccc1NS(=O)(=O)c1ccccc1 | -3.24% |
| CC(C)n1ncc2cc(NC(=O)N3CCC(N4CCCC4)C3)cnc21 (stereo not drawn) | -0.151% |
| O=C(Nc1cnccn1)[C@H]1CO[C@H]2CCN(c3ncc(F)cn3)C[C@H]2C1.O=C(O)C(F)(F)F | 104.1% |
| CCn1cnnc1CNC(=O)N1CCN(c2cccc(OC)c2)CC1 | 2.392% |
| CCCS(=O)(=O)N1C[C@H](N(C)Cc2ccco2)[C@@H]2OCCC[C@@H]21.O=C(O)C(F)(F)F | -9.069% |
| Cc1cc(C(=O)N2CCc3ncc(CN4CCCCC4)n3CC2)no1 | -1.928% |
| CC(C)c1nc(C2CCCN(C(=O)CN(C)S(C)(=O)=O)C2)no1 (stereo not drawn) | -21.51% |
| Cc1ccc(S(=O)(=O)N2CCC(Cn3cc(C(C)(C)N)nn3)CC2)s1 | -17.3% |
| Cc1cc(C(=O)N(C)Cc2ccoc2)c(NC(=O)C(C)(C)C)s1 | -2.438% |
| CNC(=O)[C@@H]1C[C@H](N)CN1S(=O)(=O)c1cc(Cl)c(Cl)s1 | -16.04% |
| Cc1noc([C@]23COC[C@H]2CN(S(=O)(=O)N(C)C)C3)n1 | -12.17% |
| CC(C)NC(=O)C1CCc2nnc(CNC(=O)c3cccnc3)n21 (stereo not drawn) | 109.4% |
| CN(CC1(C)COC1)C(=O)c1cc(-c2cnn(C)c2)nc2ccccc12 | 150.1% |
| CC(C)CC(C#N)NC(=O)CCNC(=O)C(C)(C)C (stereo not drawn) | 9.809% |
| CC(=O)N1CCC2(CC1)C(=O)N(C)c1ccc(F)cc12 | -20.1% |
| CCn1cnnc1CNC(=O)N1CCOC(c2ccc(Cl)cc2)C1 (stereo not drawn) | -28.88% |

| SMILES | Percent Effect |
| --- | --- |
| COc1c(C(=O)N2CCC(COCc3ccccc3)C2)c(C)nn1C (stereo not drawn) | -0.4444% |
| O=C(CC1CC1)NCc1cn2c(n1)CN(C(=O)C1CCOCC1)CC2 | 7.38% |
| Cc1noc(C(C)C)c1C(=O)NCc1ccc2c(c1)OCCO2 | 83.78% |
| CN(CCOc1ccc(Cl)cc1)Cc1ccc(S(=O)(=O)N(C)C)o1 | 82.71% |
| COc1ccc(NC(=O)N(C)Cc2ccc(Br)o2)cn1 | 12.08% |
| O=S(=O)(C1CC1)N1CCC(Cn2cccn2)CC1 | 1.748% |
| CCN(Cc1ccoc1)C(C(N)=O)c1cccc(Br)c1 (stereo not drawn) | 12.55% |
| CC(C)N(CC(N)=O)Cc1cccc(Br)c1 | -7.902% |
| O=C(NC[C@@H]1CCCO1)c1cccnc1N1CCCC1c1ccccn1 (stereo partly drawn) | 123.2% |
| CN1CCN([C@@H]2CCN(Cc3cccc(-n4cccn4)c3)C[C@H]2O)CC1 | -7.292% |
| Cc1cc(C[C@@H]2COC[C@@H]2NC(=O)CN2CCc3ccccc3C2)on1 | -17.37% |
| Cn1c(CN2CCCC2c2noc(C3CC3)n2)cc(=O)n(C)c1=O (stereo not drawn) | -13.43% |
| Cc1cc(C(=O)N2CCn3nc(C(=O)NC4CC4)cc3C2)nc(C)n1 | 5.79% |
| CNCC(=O)NC1CC(C)(C)Cc2nc(C(C)(C)C)ncc21 (stereo not drawn) | 107.2% |
| CC(O)CN1CCc2onc(C(c3ccccc3)c3ccccc3)c2C1 (stereo not drawn) | -15.19% |
| CC(NCc1ccccc1Cl)c1ccc2[nH]c(=O)[nH]c2c1 (stereo not drawn) | 97.6% |
| O=C(CCc1cnn(-c2ccccc2)c1)N1CCCC(n2cccn2)C1 (stereo not drawn) | -6.718% |
| CO[C@H]1CN(S(=O)(=O)c2ccc(C)cc2)C[C@@]12CCCO2 | 89.74% |
| O=C(O)c1csc(S(=O)(=O)N2CCCc3cc(OC(F)F)ccc32)c1 | -5.134% |
| O=C(CCS(=O)(=O)C1CCCC1)NCCc1ccc2c(c1)OCCO2 | -0.351% |
| Cc1csc(C2CCCCN2C(=O)CCCn2cccn2)n1 (stereo not drawn) | -9.362% |
| Cn1cnc(S(=O)(=O)NCCCN2CCOCC2)c1Cl | -0.729% |
| Cc1cncc(C2CCCN(Cc3cccn3C)C2)n1 (stereo not drawn) | 4.46% |

| SMILES | Percent Effect |
| --- | --- |
| NC(=O)c1ccc(OCCC(=O)NC2CCc3c(F)cccc32)cc1 (stereo not drawn) | 19.22% |
| CCc1n[nH]c(C(=O)N2CCC3(CCCN(CCOC)C3=O)C2)c1C (stereo not drawn) | 116.4% |
| Cc1ccc(CN2CCN(Cc3ccncc3)CC2=O)cc1 | -11.1% |
| CCN(CC)S(=O)(=O)N1CCCC(c2cccc(C(=O)O)c2)C1 (stereo not drawn) | 14.6% |
| CCc1ccc(S(=O)(=O)N2CCCn3ncnc32)s1 | 83.72% |
| CCC(NC(=O)NCC(=O)Nc1ccc(F)cc1)c1ccncc1 (stereo not drawn) | 13.9% |
| CCc1nc(CCNC(=O)NC2CCSCC2)cs1 | 5.983% |
| COc1ccnc(N2CCC(OCCN3CCCCC3)C2)n1 (stereo not drawn) | -2.392% |
| COc1nn(C)c2c1CCCN(S(=O)(=O)c1cccc(F)c1)C2 | -2.811% |
| CC(Cc1ccco1)NC(=O)Nc1ccc(S(C)(=O)=O)nc1 (stereo not drawn) | -6.327% |
| CCN(CC)C(=O)[C@@H]1C[C@H](NC(=O)c2ccn(C(C)(C)C)c2)CN1C | -2.667% |
| COc1ccccc1CC1CCCN(CCN2CCOC2=O)C1 (stereo not drawn) | -15.91% |
| Cc1ccc(NC2(C(=O)NCCCc3c(C)n[nH]c3C)CCCC2)cc1 | 12.56% |
| CCc1noc(C2CCCCN2C(=O)c2nnc3ccccc3n2)n1 (stereo not drawn) | 13% |
| C[C@@H]1CC[C@@H](C)N1C(=O)c1cc(COc2ccccc2)[nH]n1 | 96.55% |
| COCCN1CCC(CNC(=O)C2(c3cc(C)cc(C)c3)CC2)CC1 | 106.5% |
| CNc1nccnc1C1CN(Cc2ccc3[nH]ccc3c2)CCO1 (stereo not drawn) | 136.6% |
| Cn1ccc(C(=O)N2CCOC(c3ccc(C(N)=O)cn3)C2)n1 (stereo not drawn) | 91.81% |
| CC(C)(C)c1nc(CN2CCC(c3nc4cc(Cl)ccc4o3)CC2)no1 | -20.96% |
| NS(=O)(=O)c1ccc(F)c(C(=O)NCCSc2ccccn2)c1 | 2.11% |
| Cc1ccsc1CN(C)c1cc(N2CCOCC2)ncn1 | -30.66% |
| COCCN1CCO[C@H]2CN(Cc3cc[nH]n3)C[C@H]21.O=C(O)C(F)(F)F.O=C(O)C(F)(F)F | 90.56% |

— ChEMBL document CHEMBL3988442, “University of Dundee, Small-Polar-MMV Screening Library” (2021)
